# Source: PubChem (National Center for Advancing Translational Sciences (NCATS))
# DT40 TDP1 no CPT: qHTS for Inhibitors of human tyrosyl-DNA phosphodiesterase 1 (TDP1): qHTS in cells in absence of CPT. DT40 Tdp1-/- hTDP1 cells, no CPT, ATP luminescence, 48 h. Potency, µM (highest dose often 46.2 µM), for the others: top-dose activity change, negative = growth inhibition, usual class: inhibitors. actives 15% (n = 420,000). AID 686978, 2013; note: nearly all actives have a fitted effect of over 55% in size
#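 A cellular qHTS used chicken DT40 cells lacking endogenous Tdp1 but carrying stably transfected human TDP1. Compounds were applied without camptothecin, and cell growth kinetics were judged by ATP-dependent luminescence after ≥48 hr.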
# HT1080 IDH1KD tx: HT-1080 IDH1 knockdown cell toxicity (counter line); HT-1080 IDH1 knockdown viability, ATP luminescence, 48 h; Potency, µM (doses to about 46.1 µM), for inactives: at the top dose activity, negative = toxicity, hits mostly cytotoxic; actives 2% (n = 360,000);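 note: 0% = DMSO wells and -100% = cell-free medium wells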
#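 In this qHTS, HT-1080 cells depleted of IDH1 are exposed for 48 h at 37 °C to compound titrations. Toxicity is scored from CellTiter-Glo luminescence, with DMSO as full viability and medium alone as none.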
# HT1080-NT tox: kills 2HG-producing HT-1080-NT fibrosarcoma cells. HT-1080-NT fibrosarcoma viability, CellTiter-Glo ATP luminescence, 48 h. Potency, µM (highest dose often 46.1 µM), without a hit: at the highest dose activity, negative = less viability, actives largely listed as cytotoxic. actives 1.6% (n = 360,000);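 note: NT is the 2HG producing partner of a matched IDH1 knockdown line; 0% = DMSO-treated cells and -100% = media-only wells without cells; nearly all actives have a fitted effect of over 55% in size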
#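 Luminescent CellTiter-Glo readout after 48 hours of compound exposure at 37 degrees C defined viability of HT-1080-NT cells. Activity was normalized to DMSO wells and cell-free media wells; concentration-response curves were fitted and assigned curve classes.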
# TDP1 cell CPT: DT40-hTDP1 cell growth loss with CPT | chicken DT40 Tdp1-/-;hTDP1 cells + 20 nM CPT, ATP luminescence, 48 h | Potency, µM (series often up to 46.2 µM), for inactives: at the highest dose activity change, negative = growth inhibition, hits mostly inhibitors | actives 12% (n = 420,000) | AID 686979; note: nearly all actives have a fitted effect of over 55% in size
#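 Chicken DT40 Tdp1-/- cells complemented with human TDP1, 400 cells/well, exposed to compounds plus 20 nM camptothecin for at least 48 h at 37 C; viability read as ATP content by CellTiter-Glo luminescence.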
# KB-V1 cytotox: KB-V1 MDR subline cytotoxicity | KB-V1 MDR cells viability, CellTiter-Glo, 72 h | Potency, µM (highest dose often 46.1 µM), hits mostly cytotoxic | actives 3.4% (n = 400,000) | AID 1347076; note: nearly all actives have a fitted effect of over 60% in size
#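 KB-V1 cells (P-gp-expressing MDR subline of KB-3-1) in phenol-red-free DMEM with 10% FBS were exposed to library compounds over a concentration series for 72 h at 37 degrees C. Viability read by CellTiter-Glo luminescence; concentration-effect curves fitted after normalization.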
# KB-3-1 cytotox: kills parental KB-3-1 adenocarcinoma cells | KB-3-1 viability, CellTiter-Glo ATP luminescence, 72 h | Potency, µM (titrated, usually from 46.1 µM), usual class: cytotoxic | actives 1.4% (n = 400,000); note: nearly all actives have a fitted effect of over 60% in size
#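 Luminescent ATP read-out (CellTiter-Glo) measures survival of drug-naive KB-3-1 cells after 72 h compound exposure at 37 °C. Titration series was screened from lowest to highest concentration, with DMSO vehicle plates as background controls.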
# Numbers without * were called inactive; i = inactive; u = inconclusive; x = no result given; [ ] = dose if it differs, or a comment. Shown are actives, neighbours in structure and some others; about 19% of the full set was active somewhere. Calls come from the whole dose curve; as a rule, active = well fitted curve in the direction sought with a large enough effect; inconclusive = small, poorly fitted or top-dose-only effect, or another doubt; inactive = no such curve, though single readings can be large; an effect the other way counts as inactive or inconclusive. Unless noted, % is set by controls: 0 for no effect and ±100 for the full control effect; potency is the fitted concentration of half-maximal effect.
SMILES,DT40 TDP1 no CPT,HT1080 IDH1KD tx,HT1080-NT tox,TDP1 cell CPT,KB-V1 cytotox,KB-3-1 cytotox
COc1cccc(C(O)c2nc(-c3cccc(C(F)(F)F)c3)cs2)c1 (configuration not stated),0.58µM*,-45%,-42%,-85%,i,i
COc1ccc(-c2nc3ccccc3n3c(-c4ccc(OC)cc4)c4c(=O)n(C)c(=O)n(C)c4c23)cc1,u,x,x,u,i,i
CC1=C(C(=O)N(C)C)CC(CC(=O)NCc2cccc3ccccc23)C(=O)N1Cc1ccc(F)cc1 (configuration not stated),u,5%,1%,-7%,i,i
COc1ccc(NC(=O)CS(=O)(=O)c2ccccc2Cl)cc1,4%,16%,21%,7%,i,i
Cc1cccc(CNC(=O)c2c3n(c(C)cc2=O)-c2ccccc2SC(c2ccsc2)C3)n1 (configuration not stated),-13%,x,x,-22%,x,x
Cc1ccc(C(=O)N2CCN(c3ccc([N+](=O)[O-])c(NCc4ccco4)c3)CC2)cc1,16µM*,-1%,0%,u,i,i
COc1cc(/C=N/NC(N)=O)ccc1OCC(=O)Nc1ccc(C)c(C)c1,7%,2%,0%,-5%,i,i
Cc1cc(C(=O)C(=O)O)c(C)n1-c1ccc(Cl)cc1,-15%,-3%,7%,24%,u,i
O=C1OC[C@@H]2CCCN2C(=O)[C@@H](CC(=O)N(CCO)Cc2ccccc2)C/C=C\C[C@@H]1Cc1ccc(F)cc1,u,0%,15%,23µM*,i,i
Cc1oc2c(C)c3oc(=O)c(CCC(=O)O)c(C)c3cc2c1-c1ccccc1,-15%,0%,17%,-11%,i,i
COC(=O)[C@]1(Cc2ccccc2)N[C@H](CN(C)C(=O)COc2ccccc2)[C@@H]2C(=O)N(Cc3ccccc3)C(=O)[C@@H]21,u,-1%,0%,21µM*,i,i
Cc1ccc(C)c(Nc2nn3c(=O)c4cc5c(cc4nc3s2)OCO5)c1,18µM*,x,x,16µM*,i,i
CC1C2(C)OC(=N)C(C#N)(C(C)O2)C1(C#N)C#N (configuration not stated),-9%,1%,18%,-26%,i,i
Cc1n[nH]c(C)c1S(=O)(=O)N1CCCC(C(=O)NC2CCCc3ccccc32)C1 (configuration not stated),18µM*,0%,-3%,21µM*,i,i
COc1ccc2c(c1)[N+](C)(C)C(C)(C)C=C2C,u,2%,0%,u,i,i
O=C(NCC(c1cccnc1)N1CCN(c2ccccc2F)CC1)OCc1ccccc1 (configuration not stated),18µM*,u,-2%,u,i,i
Cc1cccc(-n2ccnc2SCC(=O)Nc2nnc(C)s2)c1,15µM*,u,-6%,u,i,i
CC(C)(C)OC(=O)N1CCC(C(=O)Nc2cccc(C(=O)NCCCCc3ccccc3)c2)CC1,u,-2%,2%,u,i,i
Cc1ccc(NC(=O)COC(=O)c2cccnc2Cl)cc1S(=O)(=O)N1CCOCC1,10%,-1%,-1%,-14%,i,i
CC(=C\c1ccco1)/C=C(\C#N)C(=O)NCCc1c[nH]c2ccccc12,u,12%,-1%,-2%,23µM*,i
CCC(c1nc2ccccc2[nH]1)n1c(=O)c(-c2cccnc2)nc2ccccc21 (configuration not stated),-27%,-9%,0%,5%,i,i
COc1cccc(CNc2ncnc3nc[nH]c23)c1,u,x,x,u,u,i
S=C1NCC(c2ccccc2)S1 (configuration not stated),-21%,0%,2%,-45%,i,i
O=CNn1cnc2c(oc3nc(-c4ccccc4)cc(-c4ccco4)c32)c1=O,u,-2%,3%,-2%,i,u
CCOc1cc(C=O)ccc1OS(=O)(=O)c1ccc(NC(C)=O)cc1,18µM*,-16%,-13%,u,i,i
SMILES,DT40 TDP1 no CPT,HT1080 IDH1KD tx,HT1080-NT tox,TDP1 cell CPT,KB-V1 cytotox,KB-3-1 cytotox
Nc1nc(NCCOCCO)nc(N2CCCCCC2)c1[N+](=O)[O-],-18%,-1%,3%,-1%,i,i
OC(COc1ccc(OCC(O)CN2CCCCCC2)cc1)CN1CCCCCC1 (configuration not stated),u,-9%[9.24 µM],-15%,-20%,i,i
Cc1cccc(N2C(=O)C(CC(=O)Nc3cccc(F)c3)N(Cc3cccs3)C2=O)c1 (configuration not stated),18µM*,x,x,u,x,x
COc1c(Cl)cc(Cl)cc1CNCCSc1nnnn1C,-14%,x,x,4%,i,i
CCOc1ccc(-n2c(C)cc(C(=O)CCl)c2C)cc1,4.6µM*,8.2µM*,7.3µM*,2.9µM*,u,4.6µM*
CCOC(=O)c1cccc(NC(=O)c2ccc(NC(=O)c3ccco3)cc2)c1,u,u,u,u,i,i
O=c1cc(CN2CCN(Cc3ccccc3)CC2)c2cc(O)ccc2o1,u,-4%,4%,u,i,i
C=CC[C@H](CC(=O)N(CCO)Cc1ccccc1)C(=O)N[C@H](COC(=O)[C@H](CC=C)CC(=O)OC(C)(C)C)Cc1ccccc1,21µM*,-13%,-13%,23µM*,i,i
O=C(O)[C@H]1CCCNC1,-1%,x,x,6%,x,x
O=[N+]([O-])c1ccc(Cl)cc1N1CCCCC1,-16%,-1%,-16%,u,i,i
CCOC(=O)C1CCCN(C(=O)COc2ccc(C(C)(C)C)cc2)CC1 (configuration not stated),15µM*,-3%,-3%,21µM*,i,i
CC12CCC(=O)N1C(C(=O)N1CCN(c3ccc([N+](=O)[O-])cc3)CC1)CS2 (configuration not stated),21µM*,u,14%,u,18µM*,i
Cc1cccc(NCCC(=O)c2ccc(Br)cc2)c1,23µM*,u,u,23µM*,i,i
CCN(CC)S(=O)(=O)c1cccc(-c2nnc(SCCCC(=O)c3ccc(F)cc3)o2)c1,u,-16%,-10%,u,16µM*,i
COc1ccc(CC(N)c2csc(NC(=O)c3ccccc3OC)n2)cc1 (configuration not stated),-25%,-29%,u,u,i,i
CN(C)CCCNC(=O)C[C@H]1C[C@H](C(=O)N2CCCCC2)[C@@]2(C)c3[nH]c4ccc(Cl)cc4c3CCN2C1=O,u,-17%,-15%,u,i,i
CCc1ccccc1NC1=NCC(=O)N1C1CCCC1,u,6%,1%,23µM*,i,i
Cc1ccc2c(c1)N(S(=O)(=O)c1cc(-c3onc(C)c3C)ccc1C)CCO2,9.2µM*,u,u,23µM*,u,23µM*
